In all, about 5,500 compounds went through this assay and about 2,000 (36%) were called active. Not shown: some 18% with an inconclusive outcome. Rule as the data show it: active = normalized growth mostly below about 0.91 (no sharp cut-off); inconclusive = no clear call, values can overlap the other calls; inactive = mostly above about 0.92. The list shows a part of the results.
Experiment: chemical genetic growth profiling, strain panel (AID 1159580);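 also: tested at 20 µM; growth read once vehicle control cultures reached saturation at 30 °C; 1 = growth at the plate median or of vehicle wells; lower values mean less growth of the strain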
Details: growth OD

Measured: normalized growth

O=C(NCCSCc1ccc(Cl)cc1)c1ccc(Cl)cc1
active: S. cerevisiae deletion strains, locus YBR229C, strain ROT2, hits give low values 0.919 | S. cerevisiae deletion strains, locus YGR078C, strain PAC10, hits give low values 0.902 | S. cerevisiae deletion strains, locus YHR030C, strain SLT2, hits give low values 0.0946 | S. cerevisiae deletion strains, locus YHR087W, strain rtc3, hits give low values 0.903 | S. cerevisiae deletion strains, locus YJL187C, strain SWE1, hits give low values 0.897 | S. cerevisiae deletion strains, locus YLR085C, strain ARP6, hits give low values 0.724 | S. cerevisiae deletion strains, locus YMR219W, strain ESC1, hits give low values 0.932 | S. cerevisiae deletion strains, locus YNL153C, strain GIM3, hits give low values 0.907 | S. cerevisiae deletion strains, locus YNL298W, strain CLA4 (second series), hits give low values 0.684 | S. cerevisiae strains, strain wild type, hits give low values 0.887
inactive: S. cerevisiae deletion strains, locus YAL013W, strain DEP1, hits give low values 0.941 | S. cerevisiae deletion strains, locus YDL101C, strain DUN1, hits give low values 0.915 | S. cerevisiae deletion strains, locus YDR150W, strain NUM1, hits give low values 0.925 | S. cerevisiae deletion strains, locus YEL061C, strain CIN8, hits give low values 1.02 | S. cerevisiae deletion strains, locus YJR043C, strain POL32, hits give low values 0.948 | S. cerevisiae deletion strains, locus YJR075W, strain HOC1, hits give low values 0.954 | S. cerevisiae deletion strains, locus YLR039C, strain RIC1, hits give low values 1.09 | S. cerevisiae deletion strains, locus YLR058C, strain SHM2 (second series), hits give low values 0.972 | S. cerevisiae deletion strains, locus YLR262C, strain YPT6, hits give low values 1.01 | S. cerevisiae deletion strains, locus YML094W, strain GIM5, hits give low values 0.881 | S. cerevisiae deletion strains, locus YMR263W, strain SAP30, hits give low values 0.954 | S. cerevisiae deletion strains, locus YMR307W, strain GAS1, hits give low values 0.849 | S. cerevisiae deletion strains, locus YNL128W, strain TEP1, hits give low values 0.965 | S. cerevisiae deletion strains, locus YNL322C, strain KRE1, hits give low values 0.961 | S. cerevisiae deletion strains, locus YNR030W, strain Alg12, hits give low values 0.936 | S. cerevisiae deletion strains, locus YPL055C, strain LGE1, hits give low values 0.893 | S. cerevisiae deletion strains, locus YPL241C, strain CIN2, hits give low values 1.03 | S. cerevisiae deletion strains, locus YPR135W, strain CTF4, hits give low values 1.07

Source: PubChem BioAssay AID1159580 (chemical genetic matrix, 2015)
